From PubChem
KB-V1 cytotox = KB-V1 MDR subline cytotoxicity | KB-V1 MDR cells viability, CellTiter-Glo, 72 h | Potency, µM (series often up to 46.1 µM), actives largely listed as cytotoxic | actives 3.4% (n = 400,000) | AID 1347076; also: % is scaled to controls: 0 for no effect and ±100 for the full control effect; nearly all actives have a fitted effect of over 60% in size
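qHTS viability screen in drug-selected KB-V1 MDR cells: 72 h compound treatment at 37 degrees C, ATP luminescence end point.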
SW480 rerep = induces DNA re-replication in SW480 colon adenocarcinoma cells; SW480 DNA re-replication, Hoechst DNA content imaging, 48 h; Potency, µM (series often up to 46.1 µM), inactives show top-dose re-replication activation, most hits filed as activators; actives 1.8% (n = 340,000); AID 624297; also: % of control where 0% means no effect; nearly all actives have a fitted effect of over 55% in size
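Readout is total intensity of Hoechst-stained nuclei, excited at 405 nm and collected at 500-530 nm. Compound treatment lasted 48 hr at 37 C in 5% CO2 before staining.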
12-LOX inh = ALOX12 (human) lipoxygenase inhibition. P18054. purified 12hLO, xylenol orange hydroperoxide absorbance. Potency, µM (doses to about 108 µM), inactives show at the top dose activity change, negative = inhibition, actives largely listed as inhibitors. actives 1.1% (n = 580,000); also: % is scaled to controls: 0 for no effect and ±100 for the full control effect
Target sequence (P18054 whole entry, looked up): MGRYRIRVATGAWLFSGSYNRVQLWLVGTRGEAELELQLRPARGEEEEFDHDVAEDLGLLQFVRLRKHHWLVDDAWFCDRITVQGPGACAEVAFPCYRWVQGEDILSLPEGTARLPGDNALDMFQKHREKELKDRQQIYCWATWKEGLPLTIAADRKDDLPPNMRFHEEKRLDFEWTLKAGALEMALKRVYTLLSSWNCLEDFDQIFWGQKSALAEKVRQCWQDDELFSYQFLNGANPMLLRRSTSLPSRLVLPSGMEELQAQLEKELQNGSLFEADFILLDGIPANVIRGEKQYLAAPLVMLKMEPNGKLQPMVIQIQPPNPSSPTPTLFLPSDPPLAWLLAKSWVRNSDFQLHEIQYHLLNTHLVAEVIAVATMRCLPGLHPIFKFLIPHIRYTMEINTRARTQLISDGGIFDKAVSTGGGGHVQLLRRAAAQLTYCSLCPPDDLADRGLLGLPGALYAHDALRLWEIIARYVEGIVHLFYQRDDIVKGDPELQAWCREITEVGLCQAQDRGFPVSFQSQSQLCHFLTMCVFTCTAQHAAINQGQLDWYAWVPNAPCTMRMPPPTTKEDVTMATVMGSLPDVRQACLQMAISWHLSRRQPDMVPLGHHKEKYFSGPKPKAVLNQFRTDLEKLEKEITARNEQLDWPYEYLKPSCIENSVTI
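Hydroperoxide product was detected by ferrous iron/xylenol orange as the 573 to 405 nm absorbance ratio. Arachidonic acid at 40 uM (final) was turned over for 30 min at room temperature by 150 nM human 12hLO, pH 7.0 Hepes buffer, after 15 min compound preincubation.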
MCF10A rerep = DNA re-replication induction in MCF 10a cells; Potency, µM (series often up to 46.1 µM), inactives show at the top dose activity, positive = re-replication, actives largely listed as activators; MCF 10A DNA re-replication, Hoechst nuclear intensity, 48 h; actives 2.9% (n = 350,000); AID 624296; also: % of control where 0% means no effect; nearly all actives have a fitted effect of over 50% in size
KB-3-1 cytotox = kills parental KB-3-1 adenocarcinoma cells. KB-3-1 viability, CellTiter-Glo ATP luminescence, 72 h. Potency, µM (titrated, usually from 46.1 µM), hits mostly cytotoxic. actives 1.4% (n = 400,000); also: % is scaled to controls: 0 for no effect and ±100 for the full control effect; nearly all actives have a fitted effect of over 60% in size
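Screening of KB-3-1 cells (DMEM, 10% FBS, phenol-red free) ran from lowest to highest compound concentration; after 72 h at 37 °C viability was read luminescently and curves fitted.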
PINK1 modulator = modulators of PINK1 expression. PINK1 immunofluorescence, high-content cytometry, 24 h. Potency, µM (doses to about 76.6 µM), inactives show at the highest dose activation (PINK1 increase), most hits filed as activators. actives 0.2% (n = 410,000). AID 624263; active = well fitted activation curve with a large enough effect; inconclusive = small, poorly fitted or top-dose-only effect; cell line not stated here; also: % of control where 0% means no effect; nearly all actives have a fitted effect of over 65% in size
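Stable cell line, 250 cells/well, 12 h attachment; compounds pinned at 5 concentrations, 24 h; CCCP control. Fixed with nuclear dye, primary antibodies 12 h at 10 degrees C, secondary plus cell stain; laser-scanning cytometer read.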
Active calls of the source: *; i = inactive; ? = inconclusive; · = not tested or not shown; [ ] = dose if it differs, or a comment. A selection: hits, their analogues and other compounds. The true share with any hit is near 5.8%. Unless noted, calls follow the shape of the dose curve; as a rule, active = well fitted curve in the direction sought with a large enough effect; inconclusive = small, poorly fitted or top-dose-only effect, or another doubt; inactive = no such curve, though single readings can be large; an effect the other way counts as inactive or inconclusive. Potency is read from the fitted curve at half-maximal effect.

SMILES	KB-V1 cytotox	SW480 rerep	12-LOX inh	MCF10A rerep	KB-3-1 cytotox	PINK1 modulator
CSc1ccccc1NC(=O)CN(C)CC(=O)NCC(=O)Nc1ccc(F)cc1	i	1%	4%	9%	i	-2%
COc1ccc(C2(C(=O)N3CC(CO)C4(CCNCC4)C3)CCCCC2)cc1 (configuration not stated)	·	·	32µM*	·	·	·
O=C(Nc1ccc(F)c(Cl)c1)C1Cc2c(-c3ccco3)ccnc2O1 (configuration not stated)	21µM*	·	?	·	?	3%
COCCNC(=O)COC(=O)c1cc(-c2ccc(F)cc2)nc2ccccc12	·	·	17%	·	·	·
Cc1ccc(COc2cccc(C3C4=C(CCCC4=O)OC4=C3C(=O)CCC4)c2)cc1	·	·	1%	·	·	·
CCCc1ccc(NC(=O)c2ccc3c(c2)NC(=O)CS3)cc1	·	·	13%	·	·	·
CCOC(=O)c1c(NC(=O)c2ccccc2Cl)sc2c1CCCC2	i	·	-22%	·	i	0%
CCC1CCC(N(C)C(=O)c2ccc(OC(F)F)cc2)CC1 (configuration not stated)	·	·	-17%	·	·	·
Cc1noc(C(=O)Nc2sc3c(c2C#N)CCC3)c1Cl	i	-8%	?	0%	?	1%
Cc1cc(Cl)n2c(nc3cc(F)c(F)cc32)c1C#N	5.8µM*	6.5µM*	-5%	?	7.3µM*	-1%
Nc1ccc(C(c2ccc(N)cc2)c2ccc(O)cc2)cc1	·	·	8%	·	·	·
CC(=O)Nc1ccc(S(=O)(=O)NC2C3(C)CCC(C3)C2(C)C)cc1 (configuration not stated)	i	?	3.2µM*	14%	i	2%
Cc1cc(=O)n(CC(=O)Nc2ccccc2)c(-c2ccccc2)n1	·	·	1%	·	·	·
Cc1ccc(S(=O)(=O)N2CCN(CC(=O)Nc3ccc4c(c3)CCC4)CC2)cc1C	2.9µM*	-3%	-20%	7%	?	0%
O=C(Nc1ccc(OC(F)F)c(Cl)c1)c1cccc(OC(F)F)c1	18µM*	19%	·	73%	?	8%[38.3 µM]
CC(C)=C1C2CCC1C(C(=O)Nc1sc(C)c(-c3ccc(C(C)C)cc3)c1C(N)=O)C2C(=O)O (configuration not stated)	2.1µM*	?	?	33%	?	12%
N=C1S/C(=C\c2ccccc2F)C(=O)N1c1ccc(F)cc1	i	-6%	-1%	-6%	i	2%
Cc1ccc(CN2CCOC[C@H]2c2ncc(C(C)(C)C)[nH]2)cc1	·	·	64%[176 µM]	·	·	·
COC(=O)c1cc(=O)nc2sc(-c3ccc(F)cc3)nn12	i	8%	·	-2%	i	-6%[38.3 µM]
Cc1ccn2c(=O)nc(SCC(=O)Nc3cccc4ccccc34)nc2c1	i	-38%	14%	?	i	-1%
CCCCn1c(SCC(=O)N2CCCC2)nc2c1c(=O)n(C)c(=O)n2C	9.2µM*	-2%	0%	-3%	i	6%[38.3 µM]
CCNC(=O)NC(=O)C(C)OC(=O)c1c(C)c(CC)nc2ccccc12 (configuration not stated)	·	·	-1%	·	·	·
COc1cccc(CCC(=O)N2CCC3(CC2)NC(=O)N(c2cccc(F)c2)N3)c1	·	·	5.6µM*	·	·	·
C=CCn1c(=O)/c(=C/c2ccc(C)o2)s/c1=C(/C#N)C(=O)c1ccccc1	i	-10%	11µM*	5%	i	?
COC(=O)c1ccc(NC(=O)c2ccc(CN3CCOCC3)cc2)cc1	2.6µM*	-9%	26%	?	i	2%[38.3 µM]
SMILES	KB-V1 cytotox	SW480 rerep	12-LOX inh	MCF10A rerep	KB-3-1 cytotox	PINK1 modulator
CCN(CC)S(=O)(=O)c1ccc(N2CCCC2)c(NC(=O)Cc2ccc(OC)cc2)c1	23µM*	10%	?	?	i	1%
O=C(CN1C(=O)NC(c2ccc(Cl)cc2)C2=C1COC2=O)Nc1cc(F)cc(F)c1 (configuration not stated)	·	·	11µM*	·	·	·
CNC(=O)C(C)S(=O)(=O)Cc1cc(Cl)c2c(c1)OCO2 (configuration not stated)	·	·	5%	·	·	·
CC(=O)[C@@]1(O)Cc2c(O)c3c(c(O)c2[C@H](O[C@H]2C[C@H](N)[C@H](O)[C@H](C)O2)C1)C(=O)c1ccccc1C3=O	?	·	?	·	0.18µM*	0%
S=c1[nH]nc(CCc2ccccc2)n1-c1ccc(Cl)cc1	i	1%	32µM*	6%	i	0%
CCc1nnc(NC(=O)COc2ccc3ccccc3c2)s1	i	8%	-19%	0%	i	-1%
CSc1nc(C)nc2c1c(=O)n(C)c(=O)n2CC(C)C	·	·	4%	·	·	·
CCC(=O)N1CCN(c2nc(CC)nc3sc4c(c23)CCCC4)CC1	?	2%	0%	13%	i	4%
Cc1cccn2c(=O)c3cc(C(=O)NCCN4CCOCC4)c(=N)n(Cc4ccc(F)cc4)c3nc12	?	?	-17%	2.3µM*	16µM*	-1%
O=C([C@@H]1C[C@H](Oc2ccccc2)CN1C(=O)CCc1c[nH]c2ccccc12)N1CCOCC1	·	·	57%	·	·	·
CC(=O)Nc1cc(C(=O)N(C)Cc2ccco2)ccc1Sc1ccc(Cl)cc1	2.9µM*	-34%	-23%	?	i	1%
CCOc1cc(/C=C2\C(=N)N3N=C(S(C)(=O)=O)SC3=NC2=O)ccc1OCCOc1cccc(OC)c1	i	6%	?	23µM*	i	7%
CCN(CC)C(CNc1nc(CCN)nc2ccccc12)c1ccco1 (configuration not stated)	·	·	26%	·	·	·
COc1ccc(N(CC(=O)NCc2ccc(Cl)cc2)S(=O)(=O)c2c(C)nn(C)c2C)cc1	i	-17%	40µM*	-1%	i	0%
Clc1ccc(OCCN2CCOCC2)cc1	i	?	47%	10%	i	-1%
C=CCOc1cccc(N)c1	·	·	24%	·	·	·
CCCCn1c(=O)[nH]c(=O)c2c1nc(-c1ccc(-c3ccc(F)cc3)o1)n2C	i	?	-1%	10µM*	i	11%
Cc1cc(-c2cc3c(cn2)CN(Cc2ccccc2F)CCN3)ccn1	·	·	-5%[176 µM]	·	·	·
CC(C)c1ccc(Nc2nc(Cl)nc(NCc3ccco3)n2)cc1	i	5.8µM*	-16%	23µM*	?	1%
CCOC(=O)Cc1csc(/N=C/c2c(O)n(-c3ccc(C)c(C)c3)c(=O)c3ccccc23)n1	10µM*	0%	10%	?	?	-2%
Cn1c(=O)c2c(nc(NCC(O)c3ccccc3)n2Cc2ccc(Cl)cc2Cl)n(C)c1=O (configuration not stated)	·	·	-5%	·	·	·
